Screens: PubChem BioAssay, National Center for Advancing Translational Sciences (NCATS)
KB-V1 cytotox: qHTS assay for MDR1-selective chemotherapeutics: Primary screen using the drug-selected MDR subline cells KB-V1; Potency, µM (highest dose often 46.1 µM), usual class: cytotoxic; KB-V1 MDR cells viability, CellTiter-Glo, 72 h; AID 1347076, 2019; 400,000 compounds, 3.4% hits; further: nearly all actives have a fitted effect of over 60% in size
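Cytotoxicity toward P-gp-expressing KB-V1 cells was determined as loss of CellTiter-Glo luminescence after 72 h at 37 degrees C. Compounds were tested in quantitative HTS format across a concentration range, with curves fitted to normalized data.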
DT40 TDP1 no CPT: qHTS for Inhibitors of human tyrosyl-DNA phosphodiesterase 1 (TDP1): qHTS in cells in absence of CPT. DT40 Tdp1-/- hTDP1 cells, no CPT, ATP luminescence, 48 h. Potency, µM (highest dose often 46.2 µM), for the others: at the top dose activity change, negative = growth inhibition, actives largely listed as inhibitors. 420,000 compounds, 15% hits. AID 686978, 2013; further: nearly all actives have a fitted effect of over 55% in size
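A cellular qHTS used chicken DT40 cells lacking endogenous Tdp1 but carrying stably transfected human TDP1. Compounds were applied without camptothecin, and cell growth kinetics were judged by ATP-dependent luminescence after ≥48 hr.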
HT1080NT lethal: qHTS for induction of synthetic lethality in tumor cells producing 2HG: qHTS for the HT-1080-NT fibrosarcoma cell line. HT-1080-NT fibrosarcoma viability, CellTiter-Glo ATP luminescence, 48 h. Potency, µM (series often up to 46.1 µM), without a hit: at the highest dose activity, negative = less viability, usual class: cytotoxic. 360,000 compounds, 1.6% hits. AID 686970, 2013;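 further: NT is the 2HG producing partner of a matched IDH1 knockdown line; 0% = DMSO-treated cells and -100% = media-only wells without cells; nearly all actives have a fitted effect of over 55% in size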
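Toxicity toward the 2HG-producing NT line was scored as %Activity, normalised to DMSO and no-cell wells, from CellTiter-Glo luminescence after 48 hours' treatment.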
HT1080 IDH1KD tx: qHTS for induction of synthetic lethality in tumor cells producing 2HG: qHTS for the HT-1080-IDH1KD cell line; HT-1080 IDH1 knockdown viability, ATP luminescence, 48 h; Potency, µM (top dose mostly 46.1 µM), without a hit: at the top dose activity, negative = toxicity, hits mostly cytotoxic; 360,000 compounds, 2% hits; AID 686971, 2013;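 further: 0% = DMSO wells and -100% = cell-free medium wells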
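In this qHTS, HT-1080 cells depleted of IDH1 are exposed for 48 h at 37 °C to compound titrations. Toxicity is scored from CellTiter-Glo luminescence, with DMSO as full viability and medium alone as none.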
TDP1 cell CPT: qHTS for Inhibitors of human tyrosyl-DNA phosphodiesterase 1 (TDP1): qHTS in cells in presence of CPT | chicken DT40 Tdp1-/-;hTDP1 cells + 20 nM CPT, ATP luminescence, 48 h | Potency, µM (titrated, usually from 46.2 µM), without a hit: at the top dose activity change, negative = growth inhibition, usual class: inhibitors | 420,000 compounds, 12% hits; further: nearly all actives have a fitted effect of over 55% in size
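Chicken DT40 Tdp1-/- cells complemented with human TDP1, 400 cells/well, exposed to compounds plus 20 nM camptothecin for at least 48 h at 37 C; viability read as ATP content by CellTiter-Glo luminescence.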
KB-3-1 tox: qHTS assay for MDR1-selective chemotherapeutics: Primary screen using the parental adenocarcinoma cell KB-3-1 | KB-3-1 viability, CellTiter-Glo ATP luminescence, 72 h | Potency, µM (top dose mostly 46.1 µM), hits mostly cytotoxic | 400,000 compounds, 1.4% hits | AID 1347075, 2019; further: nearly all actives have a fitted effect of over 60% in size
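Parental KB-3-1 viability, qHTS format: 72 h compound exposure, 37 °C; CellTiter-Glo; media-only wells and DMSO plates as controls; concentration-effect fits on corrected data.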
Numbers without * were called inactive; i = inactive; ? = inconclusive; nt = no result shown; ! = not active in a repeat; [ ] = dose if it differs, or a comment. Only some compounds are listed: those with a hit (about 19% of all), similar ones and a draw of the others. The call rests on the fitted dose curve; in most records, active means well fitted curve in the direction sought with a large enough effect; inconclusive means small, poorly fitted or top-dose-only effect, or another doubt; inactive means no such curve, though single readings can be large; an effect the other way counts as inactive or inconclusive. Unless noted, on the % scale 0 is the no-effect control and ±100 the full control effect; potency means the concentration at half of the fitted maximal effect.

SMILES | KB-V1 cytotox | DT40 TDP1 no CPT | HT1080NT lethal | HT1080 IDH1KD tx | TDP1 cell CPT | KB-3-1 tox
CCOC(=O)c1c(C)[nH]c(C(=O)N2CCC(C(=O)OCC)CC2)c1C | i | 11% | -2% | 11% | -19% | i
O=C(C[n+]1ccncc1)c1ccc2ccccc2c1 | i | ? | nt | nt | -14% | ?
CC(=O)c1cccc(NC(=O)C2CCN(S(=O)(=O)c3ccc4c(c3)oc(=O)n4C)CC2)c1 | ? | ? | nt | nt | -22% | i
CC(C)(C)NC(=O)C(c1ccccc1)n1c(-c2ccc(-c3ccccc3)cc2)nc2ccccc21 (stereo unspecified) | ? | ? | -5% | -8% | ? | i
CCOc1ccc(-n2c(=O)c3c(C)c(C)sc3n(CC(=O)N(CC)Cc3ccccc3)c2=O)cc1 | i | 12µM* | nt | nt | 18µM* | i
Cc1oc2c(C)c(O)ccc2c(=O)c1-c1ccc2ccccc2n1 | ? | -15% | 3% | -7% | -19% | i
O=C(Nc1ccncc1)C1CCN(S(=O)(=O)c2ccccc2C(F)(F)F)CC1 | nt | 26µM* | -17% | -23% | 15µM* | nt
Cc1ccc(C(=O)CC(C(=O)O)P(=O)(c2ccccc2)c2ccccc2)cc1 (stereo unspecified) | i | -12% | 29% | ? | 10% | i
CC(C)CCNC(=O)c1cnn2c(C(F)(F)F)cc(-c3ccco3)nc12 | 11µM* | 32µM* | 1% | ? | 11µM* | ?
O=C1OCCN1/N=C/c1ccc([N+](=O)[O-])o1 | i | 15µM* | 2% | -16% | 13µM* | i
COc1cc2c(cc1NC(=O)COc1ccc(Cl)cc1Br)oc1ccccc12 | ? | 0% | nt | nt | -3% | i
O=C(NCCC1CCCCN1S(=O)(=O)c1ccccc1)C(=O)NCc1ccc(F)cc1 (stereo unspecified) | i | 18µM* | -8% | -8% | ? | i
CCOC(=O)c1ccc(NC(=O)c2cccc3c(=O)c4c([nH]c23)CCCC4)cc1 | i | -29% | nt | nt | ? | i
Cc1ccc(NC(=O)c2cc(-n3cnnc3)ccc2Cl)cc1 | i | -18% | 6% | 11% | 0% | i
COc1cccc(S(=O)(=O)Nc2ccc3c(c2)[C@@H]2C[C@H](CC(=O)NCCc4ccccc4)O[C@H](CO)[C@@H]2O3)c1 | i | 16µM* | -6% | -4% | 23µM* | ?
CC[N+]1(CC)CC2=Cc3c(ccc4ccccc34)C(C)C2C1 (stereo unspecified) | i | 13µM* | 8% | 3% | 5.8µM* | i
CCn1c(=NC(=O)CCS(=O)(=O)c2ccccc2)sc2cccc(OC)c21 | ? | 7.3µM* | -13% | -7% | 9.2µM* | ?
CCOc1ccc(S(=O)(=O)N2CCN(CC(O)COc3cccc([N+](=O)[O-])c3)CC2)cc1 (stereo unspecified) | ? | 23µM* | 1% | -19% | 15µM* | i
CC(C)[C@H](NC(=O)c1ccccc1Cl)C(=O)Nc1nc(-c2ccccn2)cs1 | ? | 5.8µM* | ? | ? | 5.8µM* | i
O=C1Cc2c(-c3ccccc3)cc(-c3cccc(Cl)c3)nc2-c2ccccc2N1 | i | ? | -2% | -10% | 21µM* | ?
COc1ccc([C@H]2CC(=O)C=C(c3cc(F)ccc3F)C2)cc1OC | i | -52% | -1% | -11% | ? | i
COc1ccc(C(O)c2nc(-c3ccc(Cl)cc3)cs2)cc1 (stereo unspecified) | ? | ? | -25% | ? | -61% | ?
O=C(N/N=C/c1cc([N+](=O)[O-])ccc1O)c1ccc2c(c1)OCCO2 | ? | 1.5µM* | -26% | ? | 2.1µM* | ?
O=S(=O)(c1ccc2[nH]c3c(c2c1)CCCC3)N1CCN(c2cccc(C(F)(F)F)c2)CC1 | i | ? | nt | nt | ? | i
O=S(=O)(CCN1CCN(C(c2ccccc2)c2ccccc2)CC1)C(F)(F)F | i | 18µM* | ? | 18µM* | 7.3µM* | i
SMILES | KB-V1 cytotox | DT40 TDP1 no CPT | HT1080NT lethal | HT1080 IDH1KD tx | TDP1 cell CPT | KB-3-1 tox
Cc1nc(-c2cccc(NC(=O)c3ccc(-n4nccc4C)cc3)c2)cs1 | ? | 21µM* | -9% | -14% | ? | ?
C=CCn1c(C)c(C(C)=O)c(N2CCN(c3ccccc3)CC2)nc1=S | i | ? | -5% | 4% | ? | i
Cc1ccc(NC(=O)Nc2nnc([C@H]3C[C@H](O)[C@@H](CO)O3)s2)cc1 | i | -9% | 3% | 4% | 1% | i
COc1ccc(CCNC(=S)N2CCN(S(=O)(=O)c3ccc(C)cc3)CC2)cc1 | i | -10% | -23% | -7% | 0% | i
COc1ccc(N2CCN(C(=O)c3ccc(COc4ccc5c(C)cc(=O)oc5c4)cc3)CC2)cc1 | ? | 16µM* | 11% | 10% | ? | i
O=C(CSCc1cc(=O)c2cc(F)ccc2[nH]1)Nc1ccccc1Cl | ? | ? | nt | nt | -26% | i
c1cc(Nc2ncnc3sc4c(c23)CCC4)ccn1 | i | ? | -14% | 7% | ? | i
O=C(Nc1nnc(CC2=CCCCC2)s1)Nc1ccccc1F | i | ? | -8% | 33µM* | ? | i
COc1ccc(CC(N)c2csc(Nc3cc(Oc4ccccc4)ncn3)n2)cc1 (stereo unspecified) | i | 12µM* | -23% | ? | 16µM* | i
CC1(c2nc3ccccc3[nH]2)c2ccccc2C(=O)N1C1CC1 (stereo unspecified) | ? | -17% | 20% | 7% | 2% | i
CC(C)(C)NC(=O)C(c1ccccc1F)n1c(=O)c(-c2cc3ccccc3[nH]2)nc2ccccc21 (stereo unspecified) | i | 13µM* | -15% | ? | ? | ?
O=C(COc1ccccc1Br)NCCc1nc2ccccc2[nH]1 | 15µM*! | -22% | 4% | 7% | -28% | i
CCCn1c(=O)[nH]c(=O)c2c1nc(-c1ccccc1OC(F)F)n2CCOC | 18µM* | -27% | 2% | 4% | -9% | i
COc1ccc(C(C(=O)NC2CCCCC2)N(Cc2cccs2)C(=O)Cc2c[nH]c3ccccc23)cc1OC (stereo unspecified) | 8.2µM* | 21µM* | ? | ? | 13µM* | ?
Cc1nc2ccccn2c1C(=O)NC1CCCc2ccccc21 (stereo unspecified) | ? | 7.3µM* | -2% | -8% | 7.3µM* | ?
C=CCn1c(N)c(C(=O)Nc2ccc(C)c(C)c2)c2nc3ccccc3nc21 | i | ? | -12% | -19% | -18% | i
CC(=O)OC1CC2C(C)(C)C(=O)C3OC3[C@]2(C)C2CC[C@@]3(C)C(c4ccoc4)OC(=O)C4OC43[C@]12C (stereo partly specified) | nt | -12% | nt | nt | 7% | nt
